# Test results reported in PubChem BioAssay AID489028 (Sanford-Burnham Center for Chemical Genomics, 2010).
# The whole screen tested about 10,000 compounds, of which about 5,600 (56%) were called active. The set was probably picked from earlier hits. Not all results are given here. A number with no mark means an inactive call. Cut-off read from the data, not from the text of the source: active = inhibition above about 40%; inactive = the rest.
# Target: Protein Mdm4 (Homo sapiens) + E3 ubiquitin-protein ligase Mdm2 (Homo sapiens) (UniProt O15151+Q00987)
# Assay: Mdm2-MdmX complex disruptors, retested hits, confirmation, luminescence, single concentration (AID 489028)
# Details: Mdm2-MdmX binding, luminescent assay; at 8 µM; active compounds read high
# Chain of Protein Mdm4 (Homo sapiens) + E3 ubiquitin-protein ligase Mdm2 (Homo sapiens) (O15151 whole entry, looked up): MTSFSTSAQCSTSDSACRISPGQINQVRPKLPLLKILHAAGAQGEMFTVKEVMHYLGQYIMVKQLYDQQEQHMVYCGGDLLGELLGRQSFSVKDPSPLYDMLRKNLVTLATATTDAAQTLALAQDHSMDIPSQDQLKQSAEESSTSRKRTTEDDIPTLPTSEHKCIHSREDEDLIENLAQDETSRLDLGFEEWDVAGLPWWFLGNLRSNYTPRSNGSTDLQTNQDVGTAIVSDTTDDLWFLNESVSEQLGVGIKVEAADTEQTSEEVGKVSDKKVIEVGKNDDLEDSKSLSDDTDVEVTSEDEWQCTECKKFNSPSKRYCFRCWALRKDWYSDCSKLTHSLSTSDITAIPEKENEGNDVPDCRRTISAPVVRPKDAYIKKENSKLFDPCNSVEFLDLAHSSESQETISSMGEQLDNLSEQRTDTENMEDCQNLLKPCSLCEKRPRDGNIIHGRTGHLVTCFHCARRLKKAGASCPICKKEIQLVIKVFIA
# Chain of Protein Mdm4 (Homo sapiens) + E3 ubiquitin-protein ligase Mdm2 (Homo sapiens) (Q00987 whole entry, looked up): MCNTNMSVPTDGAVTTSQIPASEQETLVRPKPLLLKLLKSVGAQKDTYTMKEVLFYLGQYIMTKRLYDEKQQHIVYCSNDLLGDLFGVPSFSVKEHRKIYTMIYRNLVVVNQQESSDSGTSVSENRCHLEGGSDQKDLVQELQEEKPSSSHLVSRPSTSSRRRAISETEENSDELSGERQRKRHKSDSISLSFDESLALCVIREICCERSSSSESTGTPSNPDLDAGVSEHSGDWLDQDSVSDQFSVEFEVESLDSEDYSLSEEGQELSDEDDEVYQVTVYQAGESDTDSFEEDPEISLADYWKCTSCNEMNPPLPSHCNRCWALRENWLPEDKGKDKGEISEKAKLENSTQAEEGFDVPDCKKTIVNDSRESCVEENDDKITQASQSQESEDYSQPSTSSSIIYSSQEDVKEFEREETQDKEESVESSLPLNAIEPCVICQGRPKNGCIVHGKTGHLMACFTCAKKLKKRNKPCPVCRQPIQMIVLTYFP
row,SMILES,inhibition
1,CCOc1cc(/C=C/c2nc3ccccc3c(=O)[nH]2)cc(Br)c1OC,69.5% (active)
2,COc1ccc(C(=O)/C=C/Nc2ccccn2)cc1,25.4%
3,CCCc1ccc(OCC(=O)NNC(=S)NC(=O)c2ccco2)cc1,23.9%
4,CCOC(=O)c1ccc(NC(=O)c2nc[nH]c2C(=O)N[C@@H](CCCCNC(=O)OC(C)(C)C)C(=O)OC(C)(C)C)cc1,19.6%
5,COc1ccccc1-n1nnnc1S(=O)(=O)Cc1ccc(Cl)cc1,74.9% (active)
6,Nc1cccc(-c2cc(-c3ccccc3)nc(-c3cccc(N)c3)n2)c1,9.85%
7,O=C(NCC#CCSc1nnc(-c2cccc3ccccc23)o1)c1cccs1,83.7% (active)
8,CCN(CC)c1ccc(/C=N/Nc2nc(C)cc(C)n2)c(O)c1,53% (active)
9,Fc1ccccc1/C=C1\CCCC2=C1Nc1ncnn1C2c1ccccc1F (stereo not drawn),83% (active)
10,CC(C)Oc1c(Br)cc(Br)cc1/C=N/NC(N)=S,15.2%
11,CC(=O)Nc1ccc(S(=O)(=O)Nc2ccc(N3CCCCC3)cc2)cc1,3.05%
12,CN(c1ccccc1)S(=O)(=O)c1cc(C(=O)N2CCN(c3ncccn3)CC2)ccc1Cl,50.1% (active)
13,NS(=O)(=O)c1ccc(N=Nc2c(O)[nH]c3ccc(Br)cc23)cc1,42.6% (active)
14,C=CCSc1nsc(NC(=O)Nc2cccc(C(C)=O)c2)n1,66.8% (active)
15,FC(F)(F)c1nnc2c3ccccc3c(Cl)nn12,47% (active)
16,COc1ccc(OC)c(C2C3=C(N=c4s/c(=C\c5cccc(O)c5)c(=O)n42)c2ccccc2CC3)c1 (stereo not drawn),28.1%
17,Cc1c(C(=O)Nc2cccc(Cl)c2)cn2c(nc3ccccc32)c1C#N,9.95%
18,C=C(C)C(=O)O[C@H]1C/C(C)=C\C(=O)/C=C(\C)[C@H](O)[C@@H]2OC(=O)C(=C)[C@@H]21,56.6% (active)
19,COc1cc(NS(=O)(=O)c2ccc3ccccc3c2)c2ncccc2c1,88.3% (active)
20,Nc1nonc1-n1nnc(C(=O)N/N=C/c2ccccc2O)c1CN1CCCC1,33.8%
21,CN(C)CCCN(C(=O)c1ccc(S(=O)(=O)N2CCCCCC2)cc1)c1nc2cc3c(cc2s1)OCCO3,29.6%
22,O=C(C[C@H]1C/C=C\C[C@@H](NC(=O)OCC2c3ccccc3-c3ccccc32)C(=O)O[C@@H](c2ccccc2)CNC1=O)N[C@H](CO)Cc1ccccc1,28.4%
23,FC(F)(F)c1ccc(CN2C[C@@H]3C(c4ccccc4)C4(c5ccccc5)CC3(C4)[C@H]2c2ccccc2)cc1 (stereo partly drawn),94.5% (active)
24,CCCCN(CCCC)CCC(O)c1cc2c(Cl)cc(Cl)cc2c2cc(C(F)(F)F)ccc12 (stereo not drawn),21.1%
25,COc1cc(N=Cc2c(O)[nH]c3ccccc23)cc(OC)c1OC,73.8% (active)
26,O=C(Nc1ccc2ccccc2c1)Nc1ccc2snnc2c1,47.5% (active)

row,SMILES,inhibition
1,O=C(/C(=C/c1cccc(Cl)c1)c1nc2ccccc2[nH]1)c1ccccc1,43.5% (active)
2,O=C(NCC1CCCO1)c1cc2c([nH]c3ccccc32)c(-c2ccc(F)cc2)n1 (stereo not drawn),61.5% (active)
3,O=[N+]([O-])c1ccc(Oc2ccc(F)cc2Br)c2ccncc12,53.5% (active)
4,CCOC(=O)c1c(-c2ccc(C)cc2C)csc1NC(=O)CSc1nnnn1C,51% (active)
5,Cc1cc(NC(=O)/C=C/C(=O)N(c2ccccc2C)C(C(=O)NC2CCCC2)c2ccc(F)cc2)no1 (stereo not drawn),70% (active)
6,Cc1ccc(OCCOCCOc2ccc(Br)cc2/C=N\NC(=O)c2ccncc2)cc1,68% (active)
7,Cn1c(=O)n(C)c2cc(C(=O)Nc3ccc(Br)cc3)ccc21,35.1%
8,Cc1cccc(NC(=O)Nc2cccc(Oc3c(F)c(F)c(F)c(F)c3F)c2)c1,73% (active)
9,CC1=C(C)CC(C(=O)NNC(=O)c2ccccc2O)C(C(=O)O)C1 (stereo not drawn),38.8%
10,O=C(/C=C/Sc1ncn[nH]1)c1ccc(Cl)cc1,80.4% (active)
11,Cc1ccc(-c2nnc(-c3ccc(NC(=O)c4cccs4)cc3)o2)cc1,20.9%
12,CC(=O)c1ccc(Oc2cc(C)nc(-n3nc(C)cc3C)n2)cc1,51.8% (active)
13,COc1ccccc1C1C2=C(COC2=O)Nc2cc3c(cc21)OCO3 (stereo not drawn),62.8% (active)
14,COc1ccc(-c2cc(C(=O)N(C)CC(=O)Nc3ccccc3Cl)c3ccccc3n2)cc1OC,49.2% (active)
15,Cc1[nH]c(=O)c(C(=O)/C=C/c2ccccc2)c2c1CCCC2,99.5% (active)
16,CCOC(=O)CC1C(=O)NCCN1c1nc2c(C)cccn2c(=O)c1/C=C1\SC(=S)N(C(C)CC)C1=O (stereo not drawn),61.7% (active)
17,COC(=O)c1ccc(NC(=O)c2cc(Cl)ccc2OC)cc1,3.8%
18,O=C1N/C(=C/c2cccn2-c2ccccc2)C(=O)N1c1cccc(Cl)c1,59.4% (active)
19,Cc1noc(C)c1-c1ccc2ncnc(NC(C)c3ccco3)c2c1 (stereo not drawn),46.5% (active)
20,N#CC1=C(N)Oc2cc(O)ccc2C1C1CCCCC1 (stereo not drawn),45.4% (active)
21,CSc1nc(N)c(C#N)c(-c2ccccc2Cl)c1C#N,22.9%
22,Nc1ccc(C(=O)Nc2ccccc2N)cc1,6.25%
23,CCn1cc(CN2CCC(C(=O)Nc3cccc(-c4cccc(Cl)c4)c3)CC2)c(C)n1,48% (active)
24,O=[N+]([O-])c1ccccc1S(=O)(=O)Nc1cccc2cccnc12,64.5% (active)
25,CN(C)c1ccc(-n2cccc2/C=C2/SC(=Nc3ccc(F)cc3)NC2=O)cc1,12.6%
26,COc1ccc(CS(=O)/C(Cl)=C(/Cl)C(=O)Nc2ccc(OC)nc2)cc1 (stereo not drawn),100% (active)

row,SMILES,inhibition
1,COc1ccc(C(CCN(Cc2ccc(OC)c(OC)c2)C(=O)CCl)c2ccccc2)cc1 (stereo not drawn),73.3% (active)
2,CN(C)c1ccnc2sc3c(=O)n(Cc4ccccc4)cnc3c12,64.7% (active)
3,COc1ccc2nc(Nc3nc4ccc(NC(C)=O)cc4s3)sc2c1,35.2%
4,Cc1ccsc1C(=O)OCC(=O)c1cc(C)n(CC2CCCO2)c1C (stereo not drawn),94.5% (active)
5,CCOC(=O)c1ccc(NC(=O)c2c(NCc3ccccc3)[nH]c(=O)[nH]c2=O)cc1,12.4%
6,COc1ccc(-c2nc(-c3ccccc3)no2)c(OC)c1,50.4% (active)
7,O=C(Nc1ccc(C(=O)N2CCOCC2)cc1)Nc1cccc(C(F)(F)F)c1,70.3% (active)
8,COc1ccc(NC(=O)/C(Cl)=C(/Cl)S(=O)Cc2ccc(C)cc2)cn1 (stereo not drawn),99.5% (active)
9,Cc1oc2c(c1C(=O)N1CCOCC1)C(=O)c1ccccc1C2=O,62.5% (active)
10,COc1ccc(-c2nnc(SC(=O)N3c4ccccc4Sc4ccccc43)o2)cc1,31.4%
11,O=C1NC[C@@H](c2ccccc2)OC(=O)[C@H](Cc2ccc(F)cc2)CC/C=C/C[C@H]1CC(=O)N(CCO)Cc1ccccc1,54.5% (active)
12,Cc1cccc(NC(=S)NCc2ccc3[nH]c4c(c3c2)CCCC4)c1,10.7%
13,Cc1nc(N2CCN(c3ccccn3)CC2)c2c(C)c(C(=O)Nc3ccc(F)c(Cl)c3)sc2n1,34.2%
14,C=CCN(CC=C)S(=O)(=O)c1ccc(C(=O)Nc2sc3c(c2C(N)=O)CCCCC3)cc1,10.8%
15,CC1CCN(C(=O)c2ccc(S(=O)(=O)Cc3cc(F)ccc3F)c([N+](=O)[O-])c2)CC1,64% (active)
16,CC[n+]1cc(C)ccc1/C=C/c1ccc(N(C)C)cc1,53.6% (active)
17,COc1cccc(CNC(=O)c2nnn(CC(=O)Nc3cc(Cl)ccc3C)c2N)c1,62.3% (active)
18,Cc1c(CN2CCC(CO)(CCOc3ccccc3)CC2)[nH]c2ccc(Cl)cc12,75.5% (active)
19,CC(=O)Nc1ccc(NC(=O)C2CCCN(S(=O)(=O)c3ccc(Cl)cc3)C2)cc1 (stereo not drawn),3.65%
20,COc1ccc(OC)c(Nc2nc(-c3ccc(O)c(O)c3)cs2)c1,38.4%
21,Oc1ccc(Br)cc1/C=N/Nc1ccccn1,87.7% (active)
22,COc1ccccc1/C=N\Nc1cc(C)nc(-n2nc(C)cc2C)n1,31.1%
23,O=C1/C(=C/c2ccc(F)cc2)SC(=S)N1CCCC(=O)N1CCCCC1CCO (stereo not drawn),49.8% (active)
24,CC(NC(=O)Nc1ccccc1)C(c1cccs1)N1CCN(c2ccccc2)CC1 (stereo not drawn),70.3% (active)
25,CS(=O)(=O)c1ccc(-c2nnn(CC(=O)Nc3ccc4c(c3)OCCO4)n2)cc1,-2.65%
26,CCN(CCCNC(=O)c1ccc2c(c1)NC(=O)CN2C)c1cccc(C)c1,20.2%
